# Screens: PubChem, several laboratories
# CYP2C19 act: human CYP2C19 activators, primary screen, biochemical, luminescence | Cytochrome P450 2C19 (Homo sapiens), P33261 | recombinant CYP2C19, luciferin-H EGE luminescence; active compounds read high; 0 = fully inhibited enzyme, 1 = untreated enzyme | activation factor at 5 µM | 96,000 tested, under 10 active | AID 1025, 2008;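 active = activation factor of at least 2 at 5 µM in the primary screen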
# CYP2C9 inh: blockers of cytochrome P450 2C9 activity – biochemical, luminescence, ADME assay, primary screen | CYP2C9 Supersomes, luciferin-H conversion | 20% of 96,000 active | P11712 | inhibition, % at 5 µM;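 active = blocking of liver enzyme CYP2C9 beyond about 50% at 5 µM, limit read from the data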
# Target sequence (P11712 whole entry, looked up): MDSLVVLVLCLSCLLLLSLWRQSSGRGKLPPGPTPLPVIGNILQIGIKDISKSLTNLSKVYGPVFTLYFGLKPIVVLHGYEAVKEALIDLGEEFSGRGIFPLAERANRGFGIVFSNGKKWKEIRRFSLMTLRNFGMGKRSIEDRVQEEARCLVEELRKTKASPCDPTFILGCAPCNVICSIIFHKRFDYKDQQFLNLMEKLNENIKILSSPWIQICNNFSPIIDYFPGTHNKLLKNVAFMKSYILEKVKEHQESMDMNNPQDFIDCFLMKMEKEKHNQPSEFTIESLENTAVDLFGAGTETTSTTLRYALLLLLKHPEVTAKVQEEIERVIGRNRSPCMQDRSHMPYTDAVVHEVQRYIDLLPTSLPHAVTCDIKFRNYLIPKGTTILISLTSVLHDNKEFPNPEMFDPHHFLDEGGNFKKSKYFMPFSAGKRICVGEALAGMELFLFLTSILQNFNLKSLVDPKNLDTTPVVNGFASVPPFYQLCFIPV
# DAT uptake mod: changed hDAT dopamine uptake under cocaine IC80, either direction, primary screen, cocaine antagonist project, cell-based, LLC-PK1 hDAT, [14C]-dopamine uptake, MLSMR | Sodium-dependent dopamine transporter (Homo sapiens), Q01959 | LLC-PK1 hDAT cells, [14C]-dopamine uptake with cocaine IC80; actives deviate in either direction | B-score at 10 µM | 1.3% of 110,000 active | AID 449768, 2010;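 active = Z score or B-score, a plate-position-corrected score, falls beyond the plate's 99.7% confidence bounds, in either direction; inactive = both scores lie inside the 99.7% bounds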
# D1 allo mod: D1 CRE-luciferase signal change, two-sided – cell-based, HEK293 D1, dopamine EC30, D1 allosteric modulator project, primary screen; dopamine EC30 potentiation; actives deviate in either direction; B-score at 10 µM; 5.9% of 58,000 active;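 active = luminescence count or its row- and column-corrected plate score outside the 99.7% band of the plate's sample wells, on either side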
# CYP2C9 act: human CYP2C9 activators, primary screen, biochemical, luminescence; Cytochrome P450 2C9 (Homo sapiens), P11712; recombinant CYP2C9, luciferin-H conversion; active compounds read high; factor 1 = untreated enzyme, 0 = blocked; activation factor at 5 µM; 1.4% of 96,000 active; AID 1024, 2008;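 active = activation factor of 2 or more for CYP2C9 at a 5 µM dose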
# CYP2C19 inhib: blockers of cytochrome P450 2C19 activity – biochemical, luminescence, ADME assay, primary screen; 21% of 96,000 active; inhibition, % at 5 µM; P33261; CYP2C19 Supersomes, luciferin-H EGE luminescence, 30 min;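 active = CYP2C19 inhibition above a set limit at 5 µM in the primary screen, cut at about 50% in these data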
# Hits are given with their value; i = inactive; nt = no result shown. This is a sample that favours compounds with a hit; in the whole collection about 28% have one here.
SMILES,CYP2C19 act,CYP2C9 inh,DAT uptake mod,D1 allo mod,CYP2C9 act,CYP2C19 inhib
O=C(NCc1cccs1)C1CCC(CNS(=O)(=O)c2ccc(Br)s2)CC1 (stereo not given),i,i,i,i,i,i
CCN1CCN(Cc2nc3c(c(=O)n(C)c(=O)n3C)n2Cc2ccc(Cl)cc2Cl)CC1,nt,nt,nt,i,nt,nt
Cc1nc2cc(N3CCCCC3)c(NC(=O)c3ccncc3)cc2c(=O)n1Cc1ccc(Cl)cc1,i,74,nt,nt,i,i
CC(=O)c1ccc(NC(=O)c2ccc3nc(-c4ccco4)c(-c4ccco4)nc3c2)cc1,i,i,i,nt,i,i
NS(=O)(=O)c1ccc(CCNC(=O)Nc2ccc(Cl)c(Cl)c2)cc1,i,i,i,nt,i,i
Nc1ccccc1SCc1cn2cccnc2n1,i,i,i,i,i,i
Cc1[nH]nc2c1C(c1ccc(Cl)cc1)C(C#N)=C(N)O2 (stereo not given),i,i,i,i,i,52.6
CC1(c2nnc(-c3cccc(Cl)c3)o2)CC(c2ccccc2F)=NO1 (stereo not given),nt,nt,i,nt,nt,nt
Cc1oc(-c2ccccc2F)nc1CS(=O)(=O)CC(=O)N1CCN(c2ccccc2)CC1,i,65,i,nt,i,60
COc1ccc(CC(NC(C)=O)C(=O)NC2CCN(S(=O)(=O)c3ccccc3)CC2)cc1OC (stereo not given),i,i,i,i,i,i
Cc1ccc(NC(=O)NC(=O)N(c2ccccc2)S(C)(=O)=O)cc1,i,i,i,i,i,i
CCc1ccc(NC(=O)CCn2cccc2)cc1,i,i,i,nt,i,71
C[C@@H]1NC(=O)[C@H](CCC(=O)O)NC(=O)c2cc([N+](=O)[O-])cc(F)c2NCCC[C@@H](C(N)=O)NC1=O,nt,nt,i,nt,nt,nt
C=CCOC(=O)C1=C(C)N(C)C(=O)NC1c1cc2c(cc1Br)OCO2 (stereo not given),i,71.2,i,i,i,96.3
C=CCOC(=O)C1=C(C)N=C2SCCC(=O)N2C1c1cccs1 (stereo not given),i,i,i,i,i,i
Cc1cc(S(=O)(=O)Nc2cccc(O)c2)c(C)s1,i,i,i,i,i,92.3
COc1ccc(-c2nc(C)ncc2N=Nc2ccccc2)cc1,i,61.4,i,nt,i,i
c1ccc(-c2nn3c(C4COc5ccccc5O4)nnc3s2)cc1 (stereo not given),nt,nt,nt,i,nt,nt
NCCS,nt,nt,i,nt,nt,nt
Cc1occc1C(=O)N1CCN(c2ncccn2)CC1,i,i,i,i,i,i
COC(=O)C(CC(=O)c1ccc(Br)cc1)n1ccnc1 (stereo not given),i,80.8,i,i,i,95.5
CCN(CC)C(=O)C(=O)N/N=C/c1cccc(Br)c1,i,i,i,nt,i,i
COC(=O)c1ccc(CC(=O)c2ccc(O)cc2O)o1,i,52,i,-2.2,i,i
O=C(CCN1CCCCCC1)Nc1cccc(Cl)c1,i,i,i,i,i,i
CCC(CC)C(=O)NCCc1cc2c(C)ccc(C)c2[nH]c1=O,nt,nt,nt,i,nt,nt
SMILES,CYP2C19 act,CYP2C9 inh,DAT uptake mod,D1 allo mod,CYP2C9 act,CYP2C19 inhib
COc1ccc(-c2nnc3n2N=C(c2ccccc2)CS3)cc1OC,i,75.6,nt,i,i,52.3
COC(=O)c1ccc(Cn2cnc3ccccc3c2=O)cc1,i,i,i,i,i,67
Cn1nc(-c2ccccc2F)c2cc(C(=O)N3CCN(C(=O)c4ccco4)CC3)sc21,nt,nt,i,i,nt,nt
Cc1ccc(S(=O)(=O)N2CC3(C)CN(S(=O)(=O)c4ccc(C)cc4)CC(C)(C2)C3)cc1,i,i,i,nt,i,i
COC(=O)c1c(NC(=O)CN2CCN(Cc3ccc4c(c3)OCO4)CC2)sc(C)c1C,i,71.4,i,i,i,50.3
Cn1c(=O)c2nc(-c3ccc(Cl)cc3Cl)oc2c2ccccc21,nt,nt,i,i,nt,nt
O=C(CN1CCN(S(=O)(=O)c2ccccc2)CC1)NC(=O)NC1CCCCC1,i,74,i,nt,i,55
Cc1ccc(NC(=O)COc2ccccc2)c(NC(=O)c2ccccc2C)c1,nt,nt,i,nt,nt,nt
CC(=O)NC(=S)Nc1ccc(NC(=O)COc2ccc(Cl)cc2)cc1,i,i,i,nt,i,i
C=CCn1c(SCc2c(C)noc2C)nc2sc3c(c2c1=O)CCCCC3,i,95.3,i,i,i,55.8
Cc1cc2nc(C3CCN(CC4COc5ccccc5O4)CC3)[nH]c2cc1C (stereo not given),i,i,i,i,i,53.9
COc1ccccc1NC(=O)CCN1CCN(Cc2ccccc2)CC1,i,57,i,nt,i,i
Cc1cc(C)cc(NC(=O)C2CCCN(S(=O)(=O)c3cnc[nH]3)C2)c1 (stereo not given),i,92.9,i,i,i,80.9
O=C(O)c1cc2cccc(S(=O)(=O)N3CCOCC3)c2cc1O,i,i,nt,nt,i,i
CCCn1c(SCC(=O)NC(C)(C)C)nnc1C(C)C,i,i,i,i,i,i
OCCN(Cc1ccccc1)Cc1cccc(Cl)c1Cl,i,76.1,i,nt,i,93.1
CNc1ccccc1C(=O)OC,nt,nt,i,nt,nt,nt
Cc1c(Cl)c([N+](=O)[O-])nn1CC(=O)NC12CC3CC(CC(C3)C1)C2,i,i,i,nt,i,79
CC(C)NC(=O)c1ccc2c(c1)N(CC(=O)N1CCOCC1)C(=O)C(C)(C)O2,i,i,i,i,i,i
COc1ccc(S(=O)(=O)NCCSCc2ccco2)cc1OC,i,i,i,nt,2.2,59.6
COc1ccc(C(=O)Cn2c(NCCO)nc3ccccc32)cc1OC,nt,nt,i,nt,nt,nt
CCN(CCCNC(=O)c1[nH]c(C)c(C(C)=O)c1C)c1ccccc1,i,i,i,i,i,i
O=C(CCC(=O)c1cccs1)NC(c1ccccc1)c1ccccc1,i,54.8,i,nt,i,73.7
Cc1ccc(/C=N/NC(=O)c2cc(C)oc2C)o1,i,i,i,nt,i,i
COc1ccc(C(c2c[nH]c3ccccc23)c2c[nH]c3ccccc23)cc1O,i,100,i,nt,i,95
COc1ccc(Cl)cc1NC(=O)C(C)N1CCN(C/C=C/c2ccccc2)CC1 (stereo not given),i,91,i,nt,i,97
O=C(NCc1ccncc1)Nc1ccccc1Cl,i,81.4,i,i,i,88.8
Cc1ccc2cc(C(c3nnnn3C3CCCC3)N(Cc3ccccc3)Cc3ccco3)c(=O)[nH]c2c1 (stereo not given),i,i,i,i,i,i
COc1ccc(OC(C)C(=O)N2CCOCC2)cc1 (stereo not given),i,i,i,i,i,i
